KB-V1 MDR tox – KB-V1 MDR subline cytotoxicity | KB-V1 MDR cells viability, CellTiter-Glo, 72 h | Potency, µM (doses to about 46.1 µM), actives largely listed as cytotoxic | 400,000 compounds, 3.4% hits; further: nearly all actives have a fitted effect of over 60% in size
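Cells of the MDR subline KB-V1 are plated, dosed with compound at multiple concentrations, and incubated 72 h at 37 degrees C; CellTiter-Glo is then added and luminescence read after 10 min.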
TGFb SMAD3 inh – inhibitors of TGF-b signaling | Potency, µM (doses to about 46.1 µM), most hits filed as inhibitors | AID 588855 | HepG2 CAGA-GFP TGF-b/SMAD3 reporter, GFP fluorescence, 18 h; TGF-beta stimulated, 500 pg/mL final | 410,000 compounds, 1.2% hits; further: nearly all actives have a fitted effect of over 65% in size
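Cell-based qHTS in HEPG2 carrying a CAGA-GFP Smad reporter; compounds added before 500 pg/mL final TGF-beta, 18 h incubation at 37 degrees C, GFP fluorescence quantified per cell by imaging cytometry.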
ATXN2 expr inh – reduces ATXN2 reporter expression in HEK-293 cells; HEK-293 ATXN2-luciferase reporter, luminescence, 24 h; Potency, µM (series often up to 57 µM), usual class: inhibitors; 360,000 compounds, 0.72% hits; AID 1745845; further: nearly all actives have a fitted effect of over 55% in size
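qHTS (up to 57 uM final) was run with 24 h compound exposure of reporter cells at 37 °C. Each well was multiplexed: SteadyGlo luminescence measured ATXN2-luciferase expression after a fluorogenic Gly-Phe-AFC viability readout (25 uM final).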
S2 tox – cell viability loss in ATXN counter-screen; Potency, µM (series often up to 56.7 µM), actives largely listed as cytotoxic; S2 cells (HEK-293 line with an ATXN2-luciferase reporter) viability, CellTiter-Fluor protease fluorescence, 24 h; 400,000 compounds, 0.49% hits; AID 651635; further: nearly all actives have a fitted effect of over 40% in size
HepG2 tox – kills HepG2 cells in TGF-b inhibitor counter-screen | 410,000 compounds, 0.76% hits | AID 588856 | Potency, µM (highest dose often 46.1 µM), most hits filed as cytotoxic | HepG2 CAGA-GFP viability, ATP luminescence, 18 h
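HepG2 CAGA-GFP cells (1000/well, DMEM with 1% FBS) received compound, then TGF-beta at 500 pg/mL final, and were incubated 18 hours at 37 degrees C. Viability was read by CellTiter-Glo luminescence. Media-only wells were set as complete cell-killing and DMSO as no toxicity.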
KB-3-1 tox – kills parental KB-3-1 adenocarcinoma cells; KB-3-1 viability, CellTiter-Glo ATP luminescence, 72 h; Potency, µM (highest dose often 46.1 µM), hits mostly cytotoxic; 400,000 compounds, 1.4% hits; AID 1347075; further: nearly all actives have a fitted effect of over 60% in size
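Cytotoxicity in the drug-sensitive parental line KB-3-1 was scored as loss of CellTiter-Glo luminescence following 72 h incubation with compound. Values come from curve fitting of normalized concentration-response data.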
Of the large screens only hits and unclear results are named; the others gave an inactive call. Compounds with a hit are over-represented: about 5.9% of the library has one in this group of screens. The call rests on the fitted dose curve; in most records, active means well fitted curve in the direction sought with a large enough effect; inconclusive means small, poorly fitted or top-dose-only effect, or another doubt; inactive means no such curve, though single readings can be large; an effect the other way counts as inactive or inconclusive.

CCc1nc(C)cc2c1sc1ccccc12	none
Cc1ccc(C)c(-c2nnc(NC(=O)C3=COCCO3)o2)c1	none
Cc1noc(C)c1COC(=O)c1ccc(N(C)C)cc1	KB-V1 MDR tox 4.1µM, S2 tox inconclusive, KB-3-1 tox inconclusive
O=C(c1ccc2c(=O)n(C3CCCC3)c(=S)[nH]c2c1)N1CCCCCC1	KB-V1 MDR tox 7.31µM, TGFb SMAD3 inh inconclusive, KB-3-1 tox inconclusive
O=C(CN1CCN(CC(=O)Nc2ccc3c(c2)OC2(CCCCC2)O3)CC1)Nc1cccc(F)c1	KB-V1 MDR tox 5.8µM, TGFb SMAD3 inh inconclusive, S2 tox inconclusive
CCOC(=O)c1c(C)oc2c1cc(NS(=O)(=O)c1ccc(C)cc1)c1ccccc12	none
C[C@@H]1NC(=O)[C@@H](N)CNC(=O)[C@H](C2CCNC(N)=N2)NC(=O)/C(=C/NC(N)=O)NC(=O)[C@H](CNC(=O)C[C@@H](N)CCCN)NC1=O (stereo not given in full)	none (no result: KB-V1 MDR tox, TGFb SMAD3 inh, ATXN2 expr inh, HepG2 tox, KB-3-1 tox)
CC(C)(C)OC(=O)N1CCC(CC2CC(c3ccccc3)=NO2)(C(=O)NCc2ccccc2)CC1 (stereo not given)	TGFb SMAD3 inh inconclusive, S2 tox inconclusive
COc1ccc(N2CC(C(=O)N/N=C/c3ccc([N+](=O)[O-])cc3)CC2=O)cc1 (stereo not given)	none
CC(C)(C)c1ccc(OCC(O)CN(CCO)CC(O)Cn2ccc3ccccc32)cc1 (stereo not given)	KB-V1 MDR tox inconclusive, TGFb SMAD3 inh 11.2µM, KB-3-1 tox inconclusive
COc1ccc(CCNC(=O)c2ccc3c(c2)ncn3-c2ccc(C(C)C)cc2)cc1OC	KB-V1 MDR tox inconclusive, TGFb SMAD3 inh inconclusive, ATXN2 expr inh 25µM, S2 tox inconclusive
COc1cccc(NC(=O)/C=C/c2ccc(S(=O)(=O)N3CCOCC3)cc2)c1	ATXN2 expr inh 22µM
CCOC(=O)N1CCN(C(=O)c2ccc(N(Cc3ccc(Cl)cc3)S(C)(=O)=O)cc2)CC1	TGFb SMAD3 inh inconclusive, ATXN2 expr inh inconclusive, S2 tox inconclusive
Cc1noc(C)c1COC(=O)c1cc(C)n(-c2ccccc2)c1C	KB-V1 MDR tox 7.3µM, KB-3-1 tox inconclusive
O=C(CSc1nc2ccccc2nc1N1CCCCC1)N1CCN(c2ccccc2)CC1	KB-V1 MDR tox 21µM, KB-3-1 tox inconclusive
Cc1ccc(-n2c(Cc3cccn3C)nnc2SCC(=O)NCc2ccc3c(c2)OCO3)cc1	KB-V1 MDR tox 15µM, KB-3-1 tox inconclusive
C=CCN(CC=C)S(=O)(=O)c1ccc(NC(=S)NC(=O)Cc2ccc(OC)cc2)cc1	KB-V1 MDR tox 20.6µM
Oc1ccc(/C=N/Nc2ccnc3cc(Cl)ccc23)c(O)c1	S2 tox inconclusive (no result: ATXN2 expr inh)
O=C(C[N+]12CCCc3cccc(c31)CCC2)c1ccc2ccccc2c1	KB-3-1 tox inconclusive (no result: ATXN2 expr inh, S2 tox)
Cn1c(=O)c2c(-c3ccc(Br)cc3)n(CCc3ccccc3)cc2n(C)c1=O	TGFb SMAD3 inh 10µM, ATXN2 expr inh inconclusive, S2 tox inconclusive
CCCc1cc2c(=O)c(-c3ccc4c(c3)OCCO4)c(C)oc2cc1OS(C)(=O)=O	none
COCCn1c(-c2ccc(-c3ccc([N+](=O)[O-])cc3Br)o2)nc2c1c(=O)[nH]c(=O)n2CC(C)C	KB-V1 MDR tox 7.3µM (no result: S2 tox)
COc1cccc2c1OC[C@@H](CO)[C@H]2N(C)C(=O)Nc1ccc(Cl)cc1	KB-V1 MDR tox 15µM
COc1ccccc1COCC(O)CN(Cc1ccco1)Cc1ccccc1O (stereo not given)	KB-V1 MDR tox 7.31µM
N#CC1=C(SCC(=O)Nc2ccccc2)NC(=O)CC1c1ccco1 (stereo not given)	KB-V1 MDR tox 15µM, KB-3-1 tox inconclusive
Cc1oc2ncn(C)c(=O)c2c1C(=O)NCCCN(Cc1ccccc1)C(C)C	none
Fc1cccc(Cc2c(-c3ccco3)nc3c(Cl)cc(C(F)(F)F)cn23)c1	KB-V1 MDR tox inconclusive, TGFb SMAD3 inh inconclusive
CNc1nc(SCc2ccc(C)cc2)nc2c1CCCC2	TGFb SMAD3 inh 16µM

High-throughput results deposited in PubChem by National Center for Advancing Translational Sciences (NCATS).
